Bioassay records: PubChem BioAssay, National Center for Advancing Translational Sciences (NCATS)
KB-V1 cytotox = kills drug-selected multidrug resistant KB-V1 cells; KB-V1 MDR cells viability, CellTiter-Glo, 72 h; Potency, µM (highest dose often 46.1 µM), hits mostly cytotoxic; hit rate 3.4% among 400,000; AID 1347076; also: nearly all actives have a fitted effect of over 60% in size
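Readout: CellTiter-Glo luminescence, 10 min after addition. Cells: KB-V1 MDR subline, 72 h at 37 degrees C with compound. Analysis: corrected, normalized data fitted to concentration-effect curves.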
KB-3-1 tox = kills parental KB-3-1 adenocarcinoma cells; KB-3-1 viability, CellTiter-Glo ATP luminescence, 72 h; Potency, µM (series often up to 46.1 µM), hits mostly cytotoxic; hit rate 1.4% among 400,000; also: nearly all actives have a fitted effect of over 60% in size
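Using CellTiter-Glo luminescence, growth of non-resistant KB-3-1 adenocarcinoma cells is assessed 72 h after pin-tool compound addition at 37 °C. Normalized responses across the concentration series yield fitted curves.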
MCF10A rerep = inducers of DNA re-replication in MCF 10A breast cells | AID 624296 | hit rate 2.9% among 350,000 | MCF 10A DNA re-replication, Hoechst nuclear intensity, 48 h | Potency, µM (highest dose often 46.1 µM), usual class: activators; also: nearly all actives have a fitted effect of over 50% in size
ELG1 DNA repair = ELG1-dependent DNA repair inhibition | Potency, µM (series often up to 46.1 µM), actives largely listed as inhibitors | HEK293T ELG1-luciferase reporter, luminescence, 16 h; DNA damage induced by 5-fluorouridine | hit rate 2.3% among 330,000; also: nearly all actives have a fitted effect of over 55% in size
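Cells (2,000 per well) received 5-fluorouridine plus test compound or DMSO and were incubated 16 hr at 37 °C, 5% CO2. Luciferase activity was read by luminescence 30 min after ONE-Glo addition; signal suppression marked inhibition of damage-induced ELG1 function.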
SW480 rereplic = inducers of DNA re-replication in SW480 colon cancer cells; hit rate 1.8% among 340,000; Potency, µM (series often up to 46.1 µM), most hits filed as activators; SW480 DNA re-replication, Hoechst DNA content imaging, 48 h; also: nearly all actives have a fitted effect of over 55% in size
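Hoechst fluorescence of nuclei (405 nm excitation, 500-530 nm emission) measured by plate-scanning imager after 48 hr compound exposure at 37 C; re-replication scored as increased number of nuclei with elevated intensity.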
Large screens that a line does not name were inactive; ! = not confirmed by another sample. A selection: hits, their analogues and other compounds. The true share with any hit is near 8.2%. Calls follow the shape of the dose curve; as a rule, active = well fitted curve in the direction sought with a large enough effect; inconclusive = small, poorly fitted or top-dose-only effect, or another doubt; inactive = no such curve, though single readings can be large; an effect the other way counts as inactive or inconclusive.

O=C(NCc1ccccn1)c1cc(-c2ccc(Cl)cc2)nc2ccccc12	KB-V1 cytotox 11.6µM, ELG1 DNA repair inconclusive
O=C(NCc1ccccn1)c1cc(-c2ccccc2)nc2ccccc12	ELG1 DNA repair inconclusive, SW480 rereplic inconclusive
CCCN1C(=O)/C(=C/c2ccc(C)o2)SC1=Nc1ccc(OC)cc1	MCF10A rerep 16µM, ELG1 DNA repair inconclusive
CCOC(=O)/C(=N/Nc1ccc(OC)cc1)N1CCCc2ccccc21	none
O=C(Nc1nc(-c2ccccn2)cs1)c1ccc(Br)s1	KB-V1 cytotox 1.3µM, MCF10A rerep 26µM, SW480 rereplic 2.1µM
NC(=O)c1nsc(C(=O)N(c2ccccc2)C(C(=O)NC2CCCC2)c2ccc3ncccc3c2)c1N (centres undefined)	MCF10A rerep 21µM, ELG1 DNA repair inconclusive
CC(C)NC(=O)CSc1nnc(-c2ccc(C(C)(C)C)cc2)n1C	KB-V1 cytotox 25.9µM, MCF10A rerep inconclusive
CC(=O)Nc1nc(-c2ccc3c(c2)CCN3C(=O)C2CC2)c(C)s1	KB-V1 cytotox 14.6µM, KB-3-1 tox inconclusive, ELG1 DNA repair inconclusive, SW480 rereplic inconclusive
Cc1ccccc1N(C(=O)c1snc(C(N)=O)c1N)C(C(=O)NC1CCCCC1)c1ccc(O)cc1 (centres undefined)	KB-3-1 tox inconclusive, MCF10A rerep inconclusive, ELG1 DNA repair inconclusive, SW480 rereplic 16µM
CCc1ccccc1NC(=O)Cn1c(=O)n(-c2ccc(CC(=O)NCC3CCCO3)cc2)c(=O)c2ccccc21 (centres undefined)	KB-V1 cytotox inconclusive
O=C(NCc1ccccc1Cl)c1nnc(Cc2cccc(F)c2)o1	none (no result: MCF10A rerep, ELG1 DNA repair, SW480 rereplic)
COc1ccc(NC(=S)N2CCN(Cc3ccccc3)CC2)cc1	none
Cc1ccc2[nH]c3c(c2c1)CC/C(=C/c1ccccc1)C3=O	KB-V1 cytotox 13µM, MCF10A rerep inconclusive, ELG1 DNA repair inconclusive, SW480 rereplic inconclusive
O=C(Nc1nc(-c2ccc(Cl)s2)cs1)c1ccncc1	KB-V1 cytotox 6.51µM, KB-3-1 tox inconclusive
Cc1ccc(O)c(C(=O)c2cnn(C(=O)COc3ccc(Cl)cc3)c2)c1	ELG1 DNA repair 16µM
COc1ccc(OC)c(C2C3=C(COC3=O)Nc3cc4c(cc32)OCO4)c1 (centres undefined)	KB-V1 cytotox 1.2µM, KB-3-1 tox 0.058µM, MCF10A rerep 0.26µM, SW480 rereplic 0.15µM
CC1CCCC(NC(=S)NC(=O)c2ccco2)C1C (centres undefined)	KB-V1 cytotox 18.4µM
CCCc1cc(-c2ccc(O)c(OCC)c2)c(C#N)c(N)n1	KB-V1 cytotox inconclusive, KB-3-1 tox inconclusive, ELG1 DNA repair inconclusive
COc1cc(-c2noc(C)c2-c2ccc3[nH]ccc3c2)cc(OC)c1OC	KB-V1 cytotox 1.8µM!, KB-3-1 tox 1.8µM, MCF10A rerep inconclusive, ELG1 DNA repair inconclusive, SW480 rereplic 2.6µM
CCCCNc1cc(C)nc(NCc2ccccc2)n1	KB-V1 cytotox 5.8µM, KB-3-1 tox 6.5µM, ELG1 DNA repair 15µM
COc1ccc(CCNC(=O)CN(C)S(=O)(=O)c2cccs2)cc1	none
CCCCc1ccc(NC(=O)C2(C)Cc3ccccc3C(=O)O2)cc1 (centres undefined)	none (no result: MCF10A rerep, ELG1 DNA repair, SW480 rereplic)
O=C(NC1CC1)c1cc(-c2ccccn2)nc2ccccc12	none
Cc1ccc(Cn2ccc(NC(=O)c3cc4nc(-c5ccco5)cc(C(F)(F)F)n4n3)n2)cc1	none
